The list is not random: actives were taken first. Their share in the collection is about 1.9%.
Giardia kill – kills Giardia lamblia; Giardia lamblia trophozoite viability; 340,000 tested, 0.15% active; activity change, % at 7.66 µM, hits read low; in the data active means activity change below about -80%; inconclusive means between about -30% and that limit;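 further: parasites exposed to compound for two days anaerobically before the ATP read; on the % scale 0 is the no-effect control and ±100 the full control effect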
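Viability, read as ATP luminescence: trophozoites at 100 cells/well, compound added, 48 hrs anaerobic at 37 deg C, then 15-30 min room-temperature development before reading.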
BRCA1 expr act – increases BRCA1 expression; MCF7-BRCA1-FFLuc reporter, luminescence, 48 h; response scale: scaled: vehicle 0%, 10 µM genistein 100%; Potency, µM (top dose mostly 46.1 µM), for the others: at the top dose activation, actives largely listed as activators; 380,000 tested, 1.1% active; AID 624202; further: potency means the concentration at half of the fitted maximal effect; nearly all actives have a fitted effect of over 80% in size
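Luminescence from a BRCA1-driven firefly luciferase in MCF7 cells was the read-out, taken 15 min after substrate addition following 48 h compound exposure at 37 °C. Data were normalized to a 10 microM genistein control and DMSO vehicle.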
NPSR antagonist – neuropeptide S receptor (human) antagonism, cAMP; Q6W5P4; CHO-NPSR cells, cAMP TR-FRET, antagonist mode; Potency, µM (doses to about 38.3 µM), for inactives: at the top dose activity change, negative = inhibition, actives largely listed as inhibitors; 220,000 tested, 1% active; further: potency means the concentration at half of the fitted maximal effect; on the % scale 0 is the no-effect control and ±100 the full control effect; nearly all actives have a fitted effect of over 50% in size
IL2 activator – activators of IL-2. IL-2 activation reporter assay, cell-based qHTS; stimulated with anti-CD3/CD4/CD28 beads; in transgenic mouse T cells. activation, % (series mostly up to about 46 µM). 360,000 tested, 0.065% active; in the data active means activation above about 50%; inconclusive means mostly about 30% to 49%; further: 0% is about no effect
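Using fluorescent plate cytometry, EGFP and DsRed are detected in transgenic mouse T cells stimulated 18 h at 37 degrees C with antibody-coated beads after 60 min compound pretreatment.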
RXFP1 antagonist – antagonists of human relaxin receptor RXFP1 | 350,000 tested, 0.59% active | AID 1259400 | HEK293-RXFP1, relaxin-stimulated cAMP HTRF, 30 min; stronger effect = lower value | activity change, negative = inhibition, % at 57.5 µM;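 active means activity change of -60% or lower, but not beyond a set lower limit; inconclusive means change between -60% and -40%, or beyond the set limit; inactive means change above -40%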; further: on the % scale 0 is the no-effect control and ±100 the full control effect
Target sequence (Q9HBX9 whole entry, looked up): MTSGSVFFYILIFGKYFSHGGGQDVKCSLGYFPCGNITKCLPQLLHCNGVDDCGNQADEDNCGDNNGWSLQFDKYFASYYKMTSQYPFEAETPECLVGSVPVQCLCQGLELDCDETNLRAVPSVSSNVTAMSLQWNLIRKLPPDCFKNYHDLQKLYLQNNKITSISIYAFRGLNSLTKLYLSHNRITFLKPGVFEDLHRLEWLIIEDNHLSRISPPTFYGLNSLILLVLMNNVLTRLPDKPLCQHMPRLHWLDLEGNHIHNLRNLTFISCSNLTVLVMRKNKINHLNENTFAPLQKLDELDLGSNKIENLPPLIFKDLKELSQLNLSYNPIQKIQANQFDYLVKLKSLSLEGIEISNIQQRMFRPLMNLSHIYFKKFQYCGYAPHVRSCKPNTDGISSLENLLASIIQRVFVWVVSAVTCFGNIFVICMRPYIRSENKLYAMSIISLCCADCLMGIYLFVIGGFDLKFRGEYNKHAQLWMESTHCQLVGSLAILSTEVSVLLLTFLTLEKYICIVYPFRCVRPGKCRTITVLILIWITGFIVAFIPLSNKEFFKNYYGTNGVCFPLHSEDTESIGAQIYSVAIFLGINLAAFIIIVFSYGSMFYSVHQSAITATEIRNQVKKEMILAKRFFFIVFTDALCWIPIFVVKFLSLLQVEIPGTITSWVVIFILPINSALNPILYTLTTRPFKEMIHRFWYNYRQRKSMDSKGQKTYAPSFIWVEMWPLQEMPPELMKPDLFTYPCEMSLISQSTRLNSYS
RXFP1 ag – RXFP1 (human) receptor agonism; Q9HBX9; HEK293T-RXFP1 cAMP TR-FRET, 30 min; response scale: percent of porcine relaxin response, buffer zero; Potency, µM (highest dose often 57.5 µM), for inactives: top-dose activation, usual class: activators; 370,000 tested, 0.3% active; AID 2676; further: potency means the concentration at half of the fitted maximal effect; on the % scale 0 is the no-effect control and ±100 the full control effect; nearly all actives have a fitted effect of over 60% in size
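Agonist response is measured as cAMP accumulation in an RXFP1-transfected HEK293T line under PDE4 inhibition. Values are scaled between buffer-only and 29 nM porcine relaxin, and EC50s come from standard Hill equation fits.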
Numbers without * were called inactive; u = inconclusive; x = not tested or not shown; [ ] = another dose, or the depositor's remark. Unless noted, the call rests on the fitted dose curve; in most records, active means well fitted curve in the direction sought with a large enough effect; inconclusive means small, poorly fitted or top-dose-only effect, or another doubt; inactive means no such curve, though single readings can be large; an effect the other way counts as inactive or inconclusive.

SMILES	Giardia kill	BRCA1 expr act	NPSR antagonist	IL2 activator	RXFP1 antagonist	RXFP1 ag
CN1CC(c2ccccc2)C2(SC(=S)N(Cc3ccco3)C2=O)C12C(=O)Nc1ccccc12 (configuration not stated)	0	-89%	10µM*	-3	-9	-2%
CN(CC(=O)Nc1cccc(F)c1)C(=O)CCCNC(=O)c1ccc(Cl)cc1	27	11µM*	x	-4	2	0%
Cc1ccc(/C=N/NC(=O)c2cc(C)oc2C)cc1	2	73%	12%	3	-16	-1%
CC(C)Cc1nn2c(=O)cc(COC(=O)c3ccc(NC(=O)C4CCCCC4)cc3)nc2s1	x	x	x	x	9	-3%
O=C(/C=C/c1ccco1)NC(=S)Nc1cccc(-c2nc3ccccc3o2)c1	-13	-44%	1.6µM*	1	u	9%
CCSc1nc(=S)cc(C)[nH]1	2	-10%	-16%	0	-75*	2%
Nc1c(C(=O)Nc2ccc3c(c2)OCCO3)nnn1Cc1ccccc1Cl	-7	u	x	-1	8	1%
c1ccc(NC2=Nc3ccccc3CS2)cc1	-14	3.5µM*	15%[46.1 µM]	-1	4	2%
CN(C)CCCN1c2ccccc2Sc2ccc3ccccc3c21	-19	-72%	x	-6	-63*	x
CC(=O)ON(C(C)=O)c1ccc(/C=C2\C=Cc3ccccc32)cc1	x	71%	x	x	x	x
O=C(Nc1nnc(-c2ccccc2)s1)C1CCCN(C(=O)c2ccoc2)C1 (configuration not stated)	6	11%	x	x	x	x
Cn1cc([N+](=O)[O-])c(C(=O)Nc2ccc3nc(-c4ccccc4)[nH]c3c2)n1	3	4µM*	1%	1	7	3%
CC(C)n1c(SCC(=O)N2CCN(C(=O)c3ccco3)CC2)nc2c1c(=O)n(C)c(=O)n2C	5	-24%	-8%	1	17	14µM*
O=C(COc1ccc([N+](=O)[O-])cc1)N1CCC(c2nc3ccccc3s2)CC1	x	x	x	x	u	-2%
O=C(C[n+]1ccccc1Cl)c1ccc2c(c1)CCCC2	x	59%	x	x	x	x
CC(=C/c1ccccc1)/C=N/NC(=O)c1cnccn1	-14	u	-14%[46.1 µM]	-1	3	1%
Cc1ccc(-c2nc3cnccn3c2Nc2ccc(C(C)C)cc2)o1	-22	-7%	x	x	x	x
COc1ccc(-c2nc3cccc(C)n3c2Nc2ccc(C)cc2)cc1	2	-1%	x	x	x	x
O=C(CSc1nc(-c2ccccc2)[nH]c1-c1ccccc1)Nc1ccc2c(c1)OCO2	x	x	x	x	u	1%
N#Cc1nc(-c2ccc(OCc3ccc(Cl)cc3)cc2)oc1N1CCCC1	17	-17%	x	x	x	x
Cc1ccc2nc(CO)[nH]c2c1	x	5%	x	x	x	x
CCC(=O)N1CCc2cc(S(=O)(=O)NC(Cc3ccccc3)C(=O)Nc3ccc(Cl)cc3)ccc21 (configuration not stated)	x	x	x	x	-13	3%
O=C(Nc1ccc([N+](=O)[O-])cc1)c1ccccc1F	-6	4.5µM*	3%	-2	-18	0%
O=C(O)c1cccc(Cn2c(Cl)c(/C=N/Nc3ccccc3)sc2=O)c1	6	8%	-40%	-2	-74*	-5%
COc1cccc(C2C(C(=O)c3cc4ccccc4o3)=C(O)C(=O)N2c2cc(C)on2)c1OC (configuration not stated)	2	-22%	3.2µM*	0	12	u
SMILES	Giardia kill	BRCA1 expr act	NPSR antagonist	IL2 activator	RXFP1 antagonist	RXFP1 ag
Cn1c(C(=O)N2CCCC(C(=O)O)C2)cc2sccc21 (configuration not stated)	0	-2%	-8%[46.1 µM]	0	2	5%
CCOc1nc(C#N)nc(N2CCOCC2)n1	-21	-18%	x	x	x	x
N#CC(C#N)=C1C=CC=CN1/C(=C\c1ccco1)C(=O)c1ccccc1	-14	-78%	u	-1	-104*	-2%
COc1ccc(NC(=O)c2sccc2C)c([N+](=O)[O-])c1	-6	11µM*	0%[46.1 µM]	0	3	0%
COCCNC(=O)CN(Cc1ccc(OC)cc1)C(=O)CCC(=O)Nc1nccs1	20	18%	x	0	6	3%
CCCNC(=O)c1cn(CC)c2cc(N3CCN(C(=O)c4ccco4)CC3)c(F)cc2c1=O	33	0%	x	0	10	0%
O=C(N/N=C/c1ccc([N+](=O)[O-])o1)c1ccc2c(c1)OCO2	-91*	-98%	x	1	-4	4%
COc1ccc(-c2csc(NC(=O)CSc3nc(C)cs3)n2)cc1	9	13µM*	x	0	-9	x
C=C1CC2C(=O)N(Cc3cc(OC)ccc3OC)C(C(=O)OCC)C1N2C (configuration not stated)	21	x	x	x	x	x
[O-][N+](=NC1C=Cc2ccccc21)C1C=Cc2ccccc21 (configuration not stated)	x	-8%	x	x	x	x
C(=N\Nc1nc2ccccc2[nH]1)/c1ccc2c(c1)OCO2	15	13µM*	-21%	0	-12	0%
O=C(Nc1ccc2nc3n(c(=O)c2c1)CCCC3)c1ccccc1F	-1	u	x	-2	2	16%
O=C(CN1CCN(Cc2ccccc2Cl)C1=O)NC1CCCCCC1	-3	11µM*	3%[46.1 µM]	1	-14	0%
O=C(N/N=C/C(Br)=C/c1ccccc1)c1ccccc1F	-10	u	x	-5	-1	0%
O=C(Cc1ccc([N+](=O)[O-])cc1)N/N=C/c1ccc([N+](=O)[O-])o1	-89*	-82%	-13%	0	6	-1%
C[C@H](NC(=O)/C(C#N)=C/c1ccc(O)c(O)c1)c1ccccc1	x	x	-13%[46.1 µM]	x	x	x
O=C(Nc1cnn(C23CC4CC(CC(C4)C2)C3)c1)c1cnn2c(C(F)(F)F)cc(-c3ccco3)nc12	24	-5%	7.9µM*	-2	6	1%
O=C(Nc1ccc2nc(-c3cccs3)c(-c3cccs3)nc2c1)N1CCCCC1	-17	-5%	x	x	x	x
CC(=O)NC(=S)Nc1sc2c(c1C(N)=O)CCC(C)C2 (configuration not stated)	-8	4.5µM*	3%	1	-18	1%
COc1cccc(-c2nnc(-c3ccc(C(F)(F)F)cc3)o2)c1	-8	13µM*	u	-5	-7	0%
Oc1ccc(N=Nc2ccccc2)cc1	-13	8.9µM*	x	-2	2	4%
O=C(COc1ccccc1C(=O)Nc1ccccc1)Nc1ccc2ccccc2c1	x	-44%	x	x	x	x
OCc1ccccc1SSc1ccccc1CO	-10	-69%	x	-2	-65*	x
COc1ccc(NC(=O)c2cnn(-c3ccccc3)c2C)cc1OC	3	4µM*	x	4	-7	2%
O=[S+]([O-])([O-])c1ccc2c(c1)cc([S+](=O)([O-])[O-])c1nn(-c3ccc(/C=C/c4ccc(-n5nc6c([S+](=O)([O-])[O-])cc7cc([S+](=O)([O-])[O-])ccc7c6n5)cc4[S+](=O)([O-])[O-])c([S+](=O)([O-])[O-])c3)nc12	-20	2%	x	x	x	x
CN(CCCN(Cc1ccc(Cl)cc1)c1ccc(Br)cn1)C(=S)NCCCc1cnc[nH]1	-6	0%	x	x	x	x
CCOc1ccc(NC(=O)c2oc3ccccc3c2NC(=O)Cc2ccc(OC)c(OC)c2)cc1	x	11µM*	x	x	x	-2%
COc1ccc(-n2c(C)nn(CCOc3ccccc3)c2=O)cc1	-7	10µM*	3%	1	-3	0%
CC(C)(C)c1ccc(C2Sc3ccccc3NC3=C2C(=O)c2ccccc23)cc1 (configuration not stated)	x	x	x	x	-17	3%
